Autofluor counter = flagged as autofluorescent in microsphere protease counterscreen | fluorescence intensity (concentration not given with the values) | AID 624483 | 360,000 compounds, 3.1% hits | compound autofluorescence counterscreen, microsphere flow cytometry; active compounds read high; in the data active = fluorescence intensity above about 16000; inconclusive = no clear call, values can overlap the other calls
Vc quorum ag-1 = inducers of Vibrio cholerae quorum light production without autoinducers, primary screen, BH1578 luxS cqsA deficient, single point | V. cholerae BH1578 lux reporter, luminescence, 6 h | activation, % at 18.7 µM | 350,000 compounds, 0.16% hits; in the data active = activation mostly above about 9.7%, no sharp cut-off; inconclusive = no clear call, values can overlap the other calls; inactive = mostly below about 3.7%
Anthrax LF prot = Bacillus anthracis LF protease inhibitors, primary screen, biochemical, multiplex microsphere, MLPCN library; multiplex microsphere protease cleavage assay; inhibition, % at 10 µM; 360,000 compounds, 0.12% hits; AID 588501, 2011; Lethal factor (Bacillus anthracis), P15917; note: plate controls were buffer without enzyme for full effect and enzyme alone for no effect
Target sequence (P15917 whole entry, looked up): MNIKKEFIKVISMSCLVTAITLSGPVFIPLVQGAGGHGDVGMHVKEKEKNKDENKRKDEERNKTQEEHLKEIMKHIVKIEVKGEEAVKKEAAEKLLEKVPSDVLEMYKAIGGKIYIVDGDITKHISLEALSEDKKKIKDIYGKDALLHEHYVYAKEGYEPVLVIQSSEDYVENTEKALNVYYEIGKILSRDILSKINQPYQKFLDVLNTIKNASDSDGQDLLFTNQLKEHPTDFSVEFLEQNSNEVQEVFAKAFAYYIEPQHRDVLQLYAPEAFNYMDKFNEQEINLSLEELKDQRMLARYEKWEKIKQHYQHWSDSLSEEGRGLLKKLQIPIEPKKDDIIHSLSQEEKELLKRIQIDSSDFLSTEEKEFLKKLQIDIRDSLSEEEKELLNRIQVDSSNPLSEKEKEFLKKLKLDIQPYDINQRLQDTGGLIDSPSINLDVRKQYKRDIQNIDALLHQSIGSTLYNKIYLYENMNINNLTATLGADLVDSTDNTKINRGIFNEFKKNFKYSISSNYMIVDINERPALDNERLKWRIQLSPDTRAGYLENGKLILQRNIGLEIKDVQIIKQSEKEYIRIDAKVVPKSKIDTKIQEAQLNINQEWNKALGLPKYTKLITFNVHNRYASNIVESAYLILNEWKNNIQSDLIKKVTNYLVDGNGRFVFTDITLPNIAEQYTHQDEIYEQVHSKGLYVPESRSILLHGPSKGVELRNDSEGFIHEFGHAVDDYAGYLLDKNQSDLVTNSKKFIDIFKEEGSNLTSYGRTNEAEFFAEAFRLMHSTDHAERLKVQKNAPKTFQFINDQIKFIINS
BoNT A protease = BoNT/A light chain protease inhibitors, primary screen, biochemical, flow cytometry, MLPCN library; multiplex microsphere protease substrate cleavage; inhibition, % at 10 µM; 360,000 compounds, 0.17% hits; note: plate controls were buffer without enzyme for full effect and enzyme alone for no effect
BJeLR viability = MLPCN primary cell-based screen for lethality selective to Ras in HRASV12 cells. AID 1554, 2009. BJeLR (HRASV12) viability, CellTiter-Glo ATP luminescence, 48 h. inhibition, % (concentration not given with the values). 300,000 compounds, 0.17% hits; in the data active = inhibition above about 50%; inconclusive = no clear call, values can overlap the other calls
BoNT F protease = BoNT/F light chain protease inhibitors, primary screen, biochemical, flow cytometry, MLPCN library. 360,000 compounds, 0.22% hits. AID 588497, 2011. Multiplex microsphere protease cleavage assay. Botulinum neurotoxin type F light chain protease (Clostridium botulinum). inhibition, % at 10 µM; in the data active = inhibition above about 35%, passing the limit was not always enough; inconclusive = no clear call, values can overlap the other calls; note: plate controls were buffer without enzyme for full effect and enzyme alone for no effect
Vc quorum ag-2 = V. cholerae lux activation without autoinducers – BH1578 luxS cqsA deficient, cherry-pick, plate reader, dose response; shares compounds with Vc quorum ag-1; V. cholerae BH1578 lux reporter, luminescence, 6 h; activation, % at 50 µM; 620 tested, under 10 active; AID 602243, 2012; call rule not given here
HeLa 24h tox = HeLa cell cytotoxicity, dose response, cytotoxicity control, 24 h, dry powder. shares compounds with Vc quorum ag-1. HeLa viability, CellTiter-Glo ATP luminescence. activity change, negative = cytotoxicity, % at 35 µM. 25 tested, under 10 active. AID 624140, 2012;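 active = signal drop with fitted half-maximal concentration at or below twice the highest valid dose; inconclusive = flat curve with 30 to 70% loss, or poor fit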
Starred values were filed as active, the others as inactive. A selection: hits, their analogues and other compounds. The true share with any hit is near 3.7%. Cut-off read from the data, not from the text of the source, unless noted: active = inhibition above about 30%; inconclusive = no clear call, values can overlap the other calls; inactive = below that.

How did COc1ccc(NC(=O)C2CCCN(c3cc(C)nc4ncnn34)C2)cc1 (configuration not stated) do in these assays?
Autofluor counter: 3379; Vc quorum ag-1: 0; Anthrax LF prot: -3; BoNT A protease: 0; BJeLR viability: -22; BoNT F protease: 4

Results for Cc1cc2nc(C(C)(C)C)c(Cc3cccc(F)c3)n2c(C)c1Br ?
Autofluor counter: 5189; Anthrax LF prot: 5; BoNT A protease: 0; BoNT F protease: 0

Results for CCN(CC)CC(=O)c1ccc(-c2ccccc2)cc1 ?
Autofluor counter: 9589; Vc quorum ag-1: 0; Anthrax LF prot: -1; BoNT A protease: 0; BJeLR viability: 2; BoNT F protease: 2

What do the screens show for `COc1ccc(C(C)=O)cc1CN1C(=O)C(C)ON=C1c1cccc(C(F)(F)F)c1` (configuration not stated)?
Autofluor counter: 5431; Vc quorum ag-1: -1; Anthrax LF prot: -2; BoNT A protease: 0; BoNT F protease: 9

What do the screens show for `O=C(OC1CCN(c2ncc(C(F)(F)F)cc2Cl)CC1)c1ccc(Cl)cc1`?
Autofluor counter: 24209*; Vc quorum ag-1: 12; Anthrax LF prot: -2; BoNT A protease: 0; BJeLR viability: 0; BoNT F protease: -3; Vc quorum ag-2: 0

What do the screens show for `Cc1ccc(CN(Cc2cc3cc(C)ccc3[nH]c2=O)C(=O)N2CCOCC2)cc1`?
Autofluor counter: 9666; Vc quorum ag-1: 17*; Anthrax LF prot: -6; BoNT A protease: 0; BJeLR viability: 2; BoNT F protease: 4; Vc quorum ag-2: 7

How did Cn1c(SCc2cnc(-c3ccccc3)s2)nnc1C1COc2ccccc2O1 (configuration not stated) do in these assays?
Autofluor counter: 5204; Vc quorum ag-1: 27*; Anthrax LF prot: -2; BoNT A protease: -3; BJeLR viability: 2; BoNT F protease: -26; Vc quorum ag-2: 31

What do the screens show for `CCOc1ccccc1-c1ccc(C(=O)NCc2ccc(Cl)cc2)o1`?
Autofluor counter: 5348; Anthrax LF prot: -9; BoNT A protease: 0; BoNT F protease: -2

What do the screens show for `CC(=O)Nc1ccc(C=C(C#N)c2ccc(C)cc2)cc1`?
Autofluor counter: 3719; Vc quorum ag-1: -5; Anthrax LF prot: -5; BoNT A protease: 0; BoNT F protease: 4

What do the screens show for `CCc1ccc(OCCNC(=O)c2cccs2)cc1`?
Autofluor counter: 4914; Anthrax LF prot: -3; BoNT A protease: 0; BJeLR viability: 10; BoNT F protease: -5; Vc quorum ag-2: inactive

Results for O=C(CN1C(=O)COc2ccccc21)c1ccc(Cl)cc1 ?
Autofluor counter: 11140; Vc quorum ag-1: 17*; Anthrax LF prot: -8; BoNT A protease: -2; BJeLR viability: 2; BoNT F protease: -7; Vc quorum ag-2: 1

How did CC(=O)Nc1ccc(N2CCCC2)cc1 do in these assays?
Autofluor counter: 2234; Vc quorum ag-1: 25; Anthrax LF prot: -32; BoNT A protease: -1; BJeLR viability: -2; BoNT F protease: -54; Vc quorum ag-2: 0

Results for CCCCc1cc2c(cc1NC(=O)CN1CCCCC1)OCCO2 ?
Autofluor counter: 6436; Vc quorum ag-1: 14; Anthrax LF prot: -17; BoNT A protease: 0; BJeLR viability: 0; BoNT F protease: -8; Vc quorum ag-2: 0

What do the screens show for `Cc1cc(C(=O)OCC(=O)NC2CCCCC2)c(C)o1`?
Vc quorum ag-1: 175*; BJeLR viability: 5; Vc quorum ag-2: 660

What do the screens show for `O=C1Cc2ccccc2C(=O)N1`?
Autofluor counter: 5983; Anthrax LF prot: -6; BoNT A protease: 1; BoNT F protease: 4

Results for CCOc1ccccc1NC(=O)/C(C#N)=C/c1cccnc1 ?
Autofluor counter: 6005; Vc quorum ag-1: 1; Anthrax LF prot: 0; BoNT A protease: -3; BJeLR viability: -6; BoNT F protease: -4

Results for COC(=O)[C@H](CCSC)NC(=O)NCCC1=CCCCC1 ?
Autofluor counter: 11220; Vc quorum ag-1: -1; Anthrax LF prot: -1; BoNT A protease: 0; BJeLR viability: -5; BoNT F protease: -2

How did C[C@@H]1CN([C@@H](C)CO)C(=O)c2cc(Br)cnc2O[C@@H]1CN(C)S(=O)(=O)c1ccc(F)cc1 do in these assays?
Autofluor counter: 3021; Vc quorum ag-1: inactive; Anthrax LF prot: -3; BoNT A protease: 0; BoNT F protease: -1

What do the screens show for `CC(C)(C)S(=O)N1Cc2cc(=O)n(Cc3ccccc3)c(CCO)c2[C@@H]1CCO` (some centres not stated)?
Autofluor counter: 4217; Vc quorum ag-1: inactive; Anthrax LF prot: -4; BoNT A protease: 0; BoNT F protease: -3

Results for Cn1c(CNc2cccc(Cl)c2)nnc1SCC(=O)OC1CCCCC1 ?
Autofluor counter: 8079; Vc quorum ag-1: 17*; Anthrax LF prot: -8; BoNT A protease: 0; BJeLR viability: 5; BoNT F protease: 6; Vc quorum ag-2: 0

How did O=C(NCc1ccco1)c1cc2n(n1)C(C(F)(F)F)CC(c1ccc(Cl)c(Cl)c1)N2 (configuration not stated) do in these assays?
Autofluor counter: 17695*; Vc quorum ag-1: 14; Anthrax LF prot: -5; BoNT A protease: -4; BJeLR viability: 2; BoNT F protease: -10; Vc quorum ag-2: 903

Results for O=C(Cn1nc(-c2ccccc2)ccc1=O)Nc1ccc(-n2cnnn2)cc1 ?
Autofluor counter: 4745; Vc quorum ag-1: -1; Anthrax LF prot: 4; BoNT A protease: 0; BJeLR viability: -5; BoNT F protease: -7

What do the screens show for `CCOC(=O)C1CCCN(Cc2cccc(Cl)c2)C1` (configuration not stated)?
Autofluor counter: 8228; Vc quorum ag-1: 12; Anthrax LF prot: 2; BoNT A protease: 5; BJeLR viability: -8; BoNT F protease: 27; Vc quorum ag-2: 0

Results for COCCNC(=O)C1(C)CCN(Cc2noc(-c3c(C)noc3C)n2)C1 (configuration not stated) ?
Autofluor counter: 3362; Vc quorum ag-1: inactive; Anthrax LF prot: 3; BoNT A protease: 0; BoNT F protease: 6

How did COC(=O)c1c(-c2ccc(Br)cc2)noc1N do in these assays?
Autofluor counter: 6450; Vc quorum ag-1: 17*; Anthrax LF prot: -3; BoNT A protease: 0; BJeLR viability: -1; BoNT F protease: -1; Vc quorum ag-2: 10

How did CCCCN(C)CCNC(=O)c1ccc2c(c1)NC(=O)C(N1CCCCC1)S2 (configuration not stated) do in these assays?
Autofluor counter: 2874; Vc quorum ag-1: 17*; Anthrax LF prot: -3; BoNT A protease: 0; BJeLR viability: 0; BoNT F protease: 2; Vc quorum ag-2: 0

Screening data as filed in PubChem.
